# Screening results as filed in PubChem BioAssay.
# HT1080-NT tox: kills 2HG-producing HT-1080-NT fibrosarcoma cells; AID 686970; Potency, µM (top dose mostly 46.1 µM), without a hit: top-dose activity, negative = less viability, usual class: cytotoxic; hit rate 1.6% among 360,000; HT-1080-NT fibrosarcoma viability, CellTiter-Glo ATP luminescence, 48 h;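 note: NT is the 2HG producing partner of a matched IDH1 knockdown line; potency is the fitted concentration of half-maximal effect; 0% = DMSO-treated cells and -100% = media-only wells without cells; nearly all actives have a fitted effect of over 55% in size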
#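 HT-1080-NT fibrosarcoma cells (2HG-overproducing), 750 cells/well in RPMI with 5% FBS, dosed after 2 h and incubated 48 h at 37C. CellTiter-Glo luminescence normalized to DMSO and no-cell wells; concentration-response curves fitted and classed.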
# DT40 TDP1 CPT: growth inhibition of DT40 Tdp1-/-;hTDP1 cells with camptothecin (screen for TDP1 inhibitors) | chicken DT40 Tdp1-/-;hTDP1 cells + 20 nM CPT, ATP luminescence, 48 h | hit rate 12% among 420,000 | Potency, µM (titrated, usually from 46.2 µM), for inactives: at the highest dose activity change, negative = growth inhibition, usual class: inhibitors; note: potency is the fitted concentration of half-maximal effect; nearly all actives have a fitted effect of over 55% in size
#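 Chicken DT40 Tdp1-/- cells stably complemented with human TDP1 were seeded at 400 cells/well in medium containing 20 nM camptothecin, exposed to pin-transferred compounds, and grown at 37 °C for at least 48 hr. Viability was read as ATP luminescence.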
# IL-1B inflam inh: blocks inflammasome-driven IL-1 beta release; THP-1 LPS/ATP IL-1B secretion, AlphaLISA, 16 h; hits give low values; AID 743279; activity change, % at 57.5 µM; hit rate 4.7% among 360,000; in the data active = activity change below about -50%; inconclusive = mostly about -30% to -49%
#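 THP-1 cells pretreated 1 hr with compounds (up to 57.5 uM final), then stimulated with LPS (250 ng/mL final) plus ATP (1.25 mM final); secreted IL-1B measured by AlphaLISA after 16 hr, decreased signal indicating inhibition.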
# ELG1 repair inh: ELG1-dependent DNA repair inhibition; Potency, µM (titrated, usually from 46.1 µM), without a hit: at the highest dose activity change, negative = inhibition, actives largely listed as inhibitors; hit rate 2.3% among 330,000; HEK293T ELG1-luciferase reporter, luminescence, 16 h; DNA damage induced by 5-fluorouridine; AID 504467; note: potency is the fitted concentration of half-maximal effect; nearly all actives have a fitted effect of over 55% in size
#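 HEK293T cells expressing luciferase-tagged ELG1 (2,000/well) received 5-Fluorouridine plus compound or DMSO for 16 hr at 37 °C. Luciferase was read by ONE-Glo luminescence after 30 min at room temperature.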
# TDP1 cell noCPT: qHTS for Inhibitors of human tyrosyl-DNA phosphodiesterase 1 (TDP1): qHTS in cells in absence of CPT | DT40 Tdp1-/- hTDP1 cells, no CPT, ATP luminescence, 48 h | Potency, µM (highest dose often 46.2 µM), inactives show at the highest dose activity change, negative = growth inhibition, actives largely listed as inhibitors | hit rate 15% among 420,000; note: potency is the fitted concentration of half-maximal effect; nearly all actives have a fitted effect of over 55% in size
#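 A cellular qHTS used chicken DT40 cells lacking endogenous Tdp1 but carrying stably transfected human TDP1. Compounds were applied without camptothecin, and cell growth kinetics were judged by ATP-dependent luminescence after ≥48 hr.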
# HT1080 IDH1KD tx: toxicity to HT-1080 IDH1 knockdown cells (counter line). HT-1080 IDH1 knockdown viability, ATP luminescence, 48 h. Potency, µM (titrated, usually from 46.1 µM), for the others: top-dose activity, negative = toxicity, hits mostly cytotoxic. hit rate 2% among 360,000;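 note: potency is the fitted concentration of half-maximal effect; 0% = DMSO wells and -100% = cell-free medium wells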
#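 HT-1080-IDH1KD cells (IDH1 knocked down), 750/well in RPMI with 5% FBS, treated with compound 48 h at 37 degrees C. Viability by CellTiter-Glo luminescence, normalised to DMSO and no-cell wells; concentration-response curves classed.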
# The depositor's hits bear a star; ? = inconclusive; . = no result shown. Rows were chosen to be rich in hits. Some 19% of all compounds tested hit in one or more screens of this group. Unless noted, calls come from the whole dose curve; as a rule, active = well fitted curve in the direction sought with a large enough effect; inconclusive = small, poorly fitted or top-dose-only effect, or another doubt; inactive = no such curve, though single readings can be large; an effect the other way counts as inactive or inconclusive. Unless noted, % is set by controls: 0 for no effect and ±100 for the full control effect.
SMILES,HT1080-NT tox,DT40 TDP1 CPT,IL-1B inflam inh,ELG1 repair inh,TDP1 cell noCPT,HT1080 IDH1KD tx
O=S1(=O)CCO[C@H]2CCCC[C@@H]2N1Cc1cccc(F)c1,.,-29%,.,.,-18%,.
Cc1nn(C)c(C)c1NS(=O)(=O)c1c(C)n[nH]c1C,20%,-3%,-3,?,-1%,26%
O=C(Nc1ccc2c(c1)OCO2)c1cc(C2CCCCN2S(=O)(=O)c2ccccc2)on1 (stereo unspecified),-13%,16µM*,-25,.,?,-1%
Cc1noc(C)c1C(=O)Nc1nc(-c2ccc(F)c(F)c2)cs1,-5%,-26%,-2,4%,-29%,11%
CCOc1ccccc1NC(=O)CSc1nc2ccccc2c(=O)n1CC1CCCO1 (stereo unspecified),5%,?,7,?,?,5%
Cc1ccc(NC(=O)CSc2n[nH]c(-c3ccco3)n2)c(C)c1,1%,-5%,7,5%,-12%,10%
COC(=O)CC1Oc2ccccc2N(Cc2ccccc2)C1=O (stereo unspecified),6%,7%,12,?,-15%,1%
CCCCC(=O)Nc1ccc(S(=O)(=O)N2CCCCC2c2cccnc2)cc1 (stereo unspecified),-1%,18µM*,0,-16%,13µM*,-10%
CCNC(=O)/C(C#N)=C/c1c(N(Cc2ccccc2)Cc2ccccc2)nc2ccccn2c1=O,23µM*,?,-55*,12µM*,?,?
O=C(NNC(=O)c1cccs1)c1ccccn1,?,16µM*,5,.,?,?
CCc1ccccc1-n1ncc(C(=O)Nc2ccccc2OC)c1C,-15%,-8%,?,-15%,-5%,-7%
O=C(COC(=O)c1cc(-c2cccc(Br)c2)nc2ccccc12)NCC1CCCO1 (stereo unspecified),3%,0.016µM*,13,16%,-17%,-2%
COCCNC(=O)CSc1nc(-c2ccc(OC)c(OC)c2)cc(C(F)(F)F)n1,7%,0%,-13,-8%,-16%,9%
CCCCCCCN1CCC(=O)N([C@H](CO)CC(C)C)CC1,-12%,?,-1,7%,23µM*,1%
O=C(CSc1ncccn1)Nc1ccc(Cl)c(S(=O)(=O)N2CCOCC2)c1,10%,-5%,5,-4%,-22%,9%
Cc1cnc(NC(=O)CSc2nnc(Cc3ccccc3)o2)s1,4.5µM*,?,-2,-3%,?,4.5µM*
CC(NC(=O)c1ccco1)C(=O)N1CCN(S(=O)(=O)c2ccccc2C#N)CC1 (stereo unspecified),10%,6%,16,15%,-1%,-1%
COc1ccc(C2CCCN2C(=S)Nc2c(C)cccc2C)cc1OC (stereo unspecified),25%,5%,5,7%,?,-2%
Cc1cccc(C)c1OCc1cc(C(=O)N(Cc2nccn2C)C(C)C)no1,2%,15µM*,6,?,10µM*,-7%
CC(C)C(NS(=O)(=O)c1ccc2c(c1)Cc1cc(S(=O)(=O)NC(C(=O)O)C(C)C)ccc1-2)C(=O)O (stereo unspecified),2%,6%,31,0%,0%,10%
O=C(CCn1c(=S)oc2ccccc21)NCCC1=CCCCC1,-1%,-16%,-9,?,-1%,-1%
ON=C1c2ccccc2-c2ccc(Br)cc21,-3%,29µM*,0,.,23µM*,12%
